20 compounds from PubChem BioAssay (NCATS) can be followed below.

Results filed as inconclusive are left out. Unmarked numbers belong to inactive results. The source made the active and inactive calls. Calls follow the shape of the dose curve; as a rule, active = well fitted curve in the direction sought with a large enough effect; inconclusive = small, poorly fitted or top-dose-only effect, or another doubt; inactive = no such curve, though single readings can be large; an effect the other way counts as inactive or inconclusive.
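Also: 0% = no-inhibitor control and -100% = no-enzyme control.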

One assay relates to Zika virus NS2B-NS3 protease (unlinked). The assay can be described thus: Optimization of GU AMC qHTS for Zika virus inhibitors: Unlinked NS2B-NS3 protease assay (AID 1347151). Also: nearly all actives have a fitted effect of over 80% in size. The conditions noted are these: recombinant ZIKV NS2B-NS3 protease, fluorogenic AMC substrate; series mostly up to 52.5 µM; activity change, negative = inhibition: at the top concentration. Summed up:
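Percent inhibition is derived from the 15-min change in AMC fluorescence, normalized against no-inhibitor and no-enzyme controls, then fitted to a 4-parameter Hill curve. Aprotinin was the intraplate control.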
Regarding `NC(=O)CN1CCCC1=O`, the “activity change, negative = inhibition” value is 3.41%.

On to `COc1ccc(C(=O)N2CCCC2=O)cc1`, for which the “activity change, negative = inhibition” value is 0.467%.

In the case of `COC(=O)C1=CCCN(C)C1`, the “activity change, negative = inhibition” value was 2.34%.

Regarding `CC(C)=CCN1CC[C@@]2(C)c3cc(O)ccc3C[C@@H]1[C@@H]2C`, the “activity change, negative = inhibition” value is -12.9% [at 114 µM].

In the next assay the test system is Zika virus NS2B-NS3 protease. Nature of the assay: Primary screen GU AMC qHTS for Zika virus inhibitors (AID 1347154). Also: nearly all actives have a fitted effect of over 70% in size. The conditions noted are these: Zika NS2B-NS3 unlinked protease, AMC fluorogenic substrate; series mostly up to 54.1 µM; activity change, negative = inhibition: at the top concentration. The method in brief:
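Unlinked Zika NS2B hydrophilic domain/NS3 protease domain noncovalent complex (25 nM final) in 10 mM Tris-HCl pH 8.0, 0.01% Tween 20, with AMC peptide substrate. Fluorescence (ex 340, em 450 nm) change over 15 min, room temperature; percent inhibition fitted to 4-parameter Hill equation.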
On the technique in general: Quantitative high-throughput screening tests each substance at several concentrations.
Consider `CC(CC(C#N)(c1ccccc1)c1ccccc1)N(C)C` (stereo not given), for which the “activity change, negative = inhibition” value was 0.532% [at 104 µM].

Regarding `C[C@H]1CNCCc2ccc(Cl)cc21`, the “activity change, negative = inhibition” value was 0.111%.

As for `CCCCCCCCC(=O)NCc1ccc(O)c(OC)c1`, the “activity change, negative = inhibition” value was -2.12%.

Regarding `CC#C[C@]1(O)CC[C@H]2[C@@H]3C[C@H](C)C4=CC(=O)CC[C@]4(C)[C@H]3CC[C@@]21C`, the “activity change, negative = inhibition” value was -8.72%.

In the case of `NC(=O)OCCCc1ccccc1`, the “activity change, negative = inhibition” value was 4.58%.

For `COc1cc(CC(C)N)c(OC)cc1Br` (stereo not given), the “activity change, negative = inhibition” value was -1.56% [at 104 µM].

As for `C[C@@H]1C[C@@H]([C@H](O)CC2CC(=O)NC(=O)C2)C(=O)[C@@H](C)C1`, the Potency entry was “inactive”.

As for `CCC1(c2ccccc2)CCC(=O)NC1=O` (stereo not given), the “activity change, negative = inhibition” value is -2.05%.

`CC(Cc1ccc2c(c1)OCO2)NO` (stereo not given): the “activity change, negative = inhibition” value is -8.74% [at 104 µM].

Take `C[C@]12CC[C@H]3[C@@H](CCC4=CC(=O)CC[C@@]43C)[C@@H]1CC[C@@H]2C(=O)O`: the “activity change, negative = inhibition” value is 0.908%.

Consider `CC(C)=C[C@@H]1[C@@H](C(=O)OCc2coc(Cc3ccccc3)c2)C1(C)C`, for which the “activity change, negative = inhibition” value is -14.1%.

Regarding `ClCCCN1CCN(c2cccc(Cl)c2)CC1`, the “activity change, negative = inhibition” value was -0.166%.

`CN1CCC(N(Cc2ccccc2)c2ccccc2)CC1`: the “activity change, negative = inhibition” value is 0.0149%.

Consider `C[C@H]1C(=O)O[C@@H]2CCN3CC=C(COC(=O)[C@](C)(O)[C@]1(C)O)[C@H]23`, for which the “activity change, negative = inhibition” value was 2.09%.

As for `N#Cc1nn(-c2c(Cl)cc(C(F)(F)F)cc2Cl)c(N)c1S(=O)C(F)(F)F` (stereo not given), the Potency entry is “inactive”.

Take `CC(C(O)c1ccccc1)N(C)C/C=C/c1ccccc1` (stereo not given): the “activity change, negative = inhibition” value was -3.5%.
